Source: PubChem BioAssay (Tox21)
Records with an inconclusive call do not appear. The source holds several records for some structures; these can differ, active in one and inactive in another. Calls of active or inactive are those of the source. Unless noted, the call rests on the fitted dose curve; in most records, active means well fitted curve in the direction sought with a large enough effect in the repeat runs; inconclusive means weak or mixed curves; inactive means no such curve, though single readings can be large; an effect the other way counts as inactive or inconclusive.

Assays:
[1] = A CellTox Green Cytotoxicity Assay to monitor cytotoxicity in HEK293 cells - 32 hour (AID 1224881); further: nearly all actives have a fitted effect of over 40% in size; further: potency means the concentration at half of the fitted maximal effect
Procedure, shortened: (§1)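 Read-out: fluorescence of a cell-impermeant cyanine dye staining DNA of dead cells, proportional to cytotoxicity. HEK293, 600 cells/well with reagent, compound (23 nL DMSO) added after 5 h; reads at 0, 8, 16, 24, 32, 40 h.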

[2] = A CellTox Green Cytotoxicity Assay to monitor cytotoxicity in HepG2 cells - 0 hour (AID 1224882); further: nearly all actives have a fitted effect of over 35% in size
Procedure, shortened: (§2)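 HepG2, 600 cells/well premixed w/ CellTox Green; 5 h settle, 37 C/5% CO2; pintool cpd add (DMSO); 37 C, 40 h; fluorescence read at 0, 8, 16, 24, 32, 40 h.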

[3] = A CellTox Green Cytotoxicity Assay to monitor cytotoxicity in HepG2 cells - 32 hour (AID 1224883); further: nearly all actives have a fitted effect of over 50% in size; further: potency means the concentration at half of the fitted maximal effect
Procedure, shortened: as §2

[4] = A CellTox Green Cytotoxicity Assay to monitor cytotoxicity in HEK293 cells - 8 hour (AID 1224884); further: nearly all actives have a fitted effect of over 35% in size
Procedure, shortened: as §1

[5] = qHTS RealTime-Glo MT Cell Viability Assay in HepG2 cells - 16 hour (AID 1224885); further: nearly all actives have a fitted effect of over 50% in size; further: potency means the concentration at half of the fitted maximal effect
Procedure, shortened: (§3)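 Compound treatment began 5 h after plating HepG2 cells (600/well) with NanoLuc luciferase and prosubstrate. Plates stayed at 37 C for 40 h; luminescence was captured at six time points, 0 h through 40 h.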

[6] = A CellTox Green Cytotoxicity Assay to monitor cytotoxicity in HEK293 cells - 16 hour (AID 1224888); further: nearly all actives have a fitted effect of over 35% in size
Procedure, shortened: as §1

[7] = qHTS RealTime-Glo MT Cell Viability Assay in HepG2 cells - 0 hour (AID 1224889); further: nearly all actives have a fitted effect of over 50% in size
Procedure, shortened: as §3

[8] = A CellTox Green Cytotoxicity Assay to monitor cytotoxicity in HepG2 cells - 8 hour (AID 1224890); further: nearly all actives have a fitted effect of over 45% in size
Procedure, shortened: as §2

[9] = qHTS assay to identify small molecule antagonists of the estrogen receptor alpha (ER-alpha) signaling pathway using the BG1 cell line in the presence of 0.1 nM 17-beta-estradiol - cell viability counter screen (AID 1259241); further: nearly all actives have a fitted effect of over 40% in size; further: potency means the concentration at half of the fitted maximal effect
Procedure, shortened: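 The cell line endogenously expresses full-length ER-alpha and carries four EREs driving luciferase. Cells are cultured 5 days hormone-free, treated 22 hr with compounds and 0.1 nM estradiol, then viability is read by fluorescence.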

[10] = qHTS assay to identify small molecule antagonists of the androgen receptor (AR) signaling pathway using the MDA cell line in the presence of 0.5 nM R1881 - cell viability counter screen (AID 1259242); further: nearly all actives have a fitted effect of over 45% in size; further: potency means the concentration at half of the fitted maximal effect
Procedure, shortened: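 Live-cell protease fluorescence, CellTiter-Fluor, 30 min at 37C. Cells: MDA-kb2, 3,000/well, preincubated 5 hr. Compounds plus 0.5 nM R1881 final, 16 hr, 37C, 0% CO2.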

[11] = target: Estrogen receptor (Homo sapiens) (UniProt P03372); assay: qHTS assay to identify small molecule antagonists of the estrogen receptor alpha (ER-alpha) signaling pathway using the BG1 cell line in the presence of 0.1 nM 17-beta-estradiol (AID 1259244); further: nearly all actives have a fitted effect of over 50% in size; further: potency means the concentration at half of the fitted maximal effect
Estrogen receptor (Homo sapiens), sequence (P03372 whole entry, looked up): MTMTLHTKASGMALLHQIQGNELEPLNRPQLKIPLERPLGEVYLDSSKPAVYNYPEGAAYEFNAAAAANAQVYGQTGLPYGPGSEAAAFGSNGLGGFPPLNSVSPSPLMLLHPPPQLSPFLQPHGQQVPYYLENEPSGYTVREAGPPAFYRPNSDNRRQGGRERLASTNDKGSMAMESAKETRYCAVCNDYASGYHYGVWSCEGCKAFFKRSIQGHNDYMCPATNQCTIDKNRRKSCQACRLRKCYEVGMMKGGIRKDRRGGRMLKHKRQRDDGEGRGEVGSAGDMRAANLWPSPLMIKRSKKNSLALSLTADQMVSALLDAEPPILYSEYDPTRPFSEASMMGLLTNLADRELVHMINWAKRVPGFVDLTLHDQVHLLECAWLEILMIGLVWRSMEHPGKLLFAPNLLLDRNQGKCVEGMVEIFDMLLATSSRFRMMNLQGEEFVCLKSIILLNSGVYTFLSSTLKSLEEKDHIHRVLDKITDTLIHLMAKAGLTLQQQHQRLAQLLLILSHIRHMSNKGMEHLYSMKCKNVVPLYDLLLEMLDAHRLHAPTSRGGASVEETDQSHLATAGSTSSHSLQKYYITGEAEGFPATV
Procedure, shortened: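 Luminescence after ONE-Glo (30 min, room temperature) measured ERE-luciferase activity in VM7Luc4E2 cells treated 22 h with compound and 0.1 nM final 17beta-estradiol as stimulator.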

[12] = qHTS assay to identify small molecule phospholipidosis (PLD) inducers (AID 1259344; active means well fitted curve in the direction sought with a large enough effect; an effect the other way counts as inactive or inconclusive)
Procedure, shortened: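 After 4 h attachment on collagen I, HepG2 cells were dosed with compound alongside LipidTOX Red, kept 24 h at 37 C, fixed, and imaged for lamellar phospholipid pits.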

[13] = qHTS assay to identify small molecule HDAC inhibitors (AID 1259364);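 further: wild-type HCT-116 cells with endogenous class I/II HDAC activity; top concentration of the series differs between compounds; nearly all actives have a fitted effect of over 45% in size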
Procedure, shortened: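 HCT-116 (wild type), 1,500 cells/well, overnight; compound 2 hr 37C 5% CO2; HDAC-Glo I/II reagent 30 min RT; luminescence readout.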

[14] = qHTS assay to identify small molecule HDAC inhibitors - cell viability counter screen (AID 1259365); further: nearly all actives have a fitted effect of over 50% in size; further: potency means the concentration at half of the fitted maximal effect
Procedure, shortened: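 Viability readout: CellTiter-Glo luminescence. Wild-type HCT-116 cells, 2hr compound treatment following overnight attachment at 37 C.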

[15] = qHTS assay to identify small molecule agonists of the sonic hedgehog signaling (Shh) pathway - cell viability counter screen (AID 1259366); further: nearly all actives have a fitted effect of over 50% in size; further: potency means the concentration at half of the fitted maximal effect
Procedure, shortened: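 Viability measured fluorometrically (CellTiter-Fluor, 1hr, 37C) in 3T3 Gli1-Luc reporter cells after 23hr compound exposure within a 24hr incubation at 37C/5% CO2.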

[16] = qHTS assay to identify small molecule agonists of the sonic hedgehog signaling (Shh) pathway (AID 1259368; calls by dose curve;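 further: NIH/3T3-derived 3T3Gli1-Luc cells carrying a stable Gli1-driven firefly luciferase reporter; series mostly up to about 92 µM; nearly all actives have a fitted effect of over 15% in size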)
Procedure, shortened: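 Read-out: firefly luciferase luminescence from a Gli1 response element reporter stably integrated in NIH/3T3-derived 3T3Gli1-Luc cells, measured 30 min at room temperature after reagent addition. Compound exposure lasted 24 hr at 37 C, 5% CO2.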

[17] = qHTS RealTime-Glo MT Cell Viability Assay in HEK293 cells - 24 hour (AID 1224886); further: nearly all actives have a fitted effect of over 50% in size; further: potency means the concentration at half of the fitted maximal effect
Procedure, shortened: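 Quantitative high-throughput screen of the Tox21 10K library in HEK293: cells and RealTime-Glo reagents plated together, compound added at 5 h, luminescence monitored through 40 h at 37 C.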

[18] = qHTS RealTime-Glo MT Cell Viability Assay in HEK293 cells - 8 hour (AID 1224887); further: nearly all actives have a fitted effect of over 50% in size; further: potency means the concentration at half of the fitted maximal effect
Procedure, shortened: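 Luminescence readout at each listed time point; HEK293, 600 cells/well, RealTime-Glo MT reagent added with cells; compounds pinned (23 nL in DMSO) after 5 h at 37 C; continuous culture at 37 C.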

[19] = qHTS assay to identify small molecule antagonists of the sonic hedgehog signaling (Shh) pathway - cell viability counter screen (AID 1259367); further: nearly all actives have a fitted effect of over 55% in size; further: potency means the concentration at half of the fitted maximal effect
Procedure, shortened: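 Conditioned medium drove Shh signaling in 3T3 Gli1-Luc cells exposed to compounds at 37C and 5% CO2. Viability was determined from CellTiter-Fluor fluorescence, with reagent incubated 1 hr after 23 hr of treatment.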

[20] = target: Androgen receptor (Homo sapiens) (UniProt P10275); assay: qHTS assay to identify small molecule antagonists of the androgen receptor (AR) signaling pathway using the MDA cell line in the presence of 0.5 nM R1881 (AID 1259243); further: nearly all actives have a fitted effect of over 50% in size; further: potency means the concentration at half of the fitted maximal effect
Androgen receptor (Homo sapiens), sequence (P10275 whole entry, looked up): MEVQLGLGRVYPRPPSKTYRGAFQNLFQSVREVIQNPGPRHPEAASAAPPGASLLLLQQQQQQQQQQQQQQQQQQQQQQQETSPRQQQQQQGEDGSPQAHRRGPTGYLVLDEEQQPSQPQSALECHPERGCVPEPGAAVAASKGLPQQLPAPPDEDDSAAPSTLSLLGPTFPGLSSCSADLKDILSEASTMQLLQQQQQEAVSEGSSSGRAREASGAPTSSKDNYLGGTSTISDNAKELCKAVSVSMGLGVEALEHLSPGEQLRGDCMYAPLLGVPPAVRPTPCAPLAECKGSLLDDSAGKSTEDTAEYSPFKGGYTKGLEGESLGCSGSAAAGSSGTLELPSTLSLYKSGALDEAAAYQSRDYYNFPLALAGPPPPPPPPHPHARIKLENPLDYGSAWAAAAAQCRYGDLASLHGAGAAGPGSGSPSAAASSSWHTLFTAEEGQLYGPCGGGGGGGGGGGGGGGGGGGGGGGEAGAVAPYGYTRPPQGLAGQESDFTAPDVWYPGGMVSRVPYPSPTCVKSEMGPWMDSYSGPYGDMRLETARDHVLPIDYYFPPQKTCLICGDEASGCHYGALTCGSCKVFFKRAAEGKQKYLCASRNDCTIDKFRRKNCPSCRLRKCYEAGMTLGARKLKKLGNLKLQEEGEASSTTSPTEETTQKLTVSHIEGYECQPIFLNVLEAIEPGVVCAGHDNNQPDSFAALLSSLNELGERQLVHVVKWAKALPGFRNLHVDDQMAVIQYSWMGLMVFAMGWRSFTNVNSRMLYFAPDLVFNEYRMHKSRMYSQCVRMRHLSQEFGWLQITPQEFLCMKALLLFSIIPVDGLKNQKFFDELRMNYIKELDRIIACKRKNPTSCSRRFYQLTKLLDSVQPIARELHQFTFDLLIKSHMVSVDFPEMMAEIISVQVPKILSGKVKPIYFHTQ
Procedure, shortened: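 MDA-kb2, MMTV-luc (AR/GR elements); 3,000 cells/well; cpd + 0.5 nM R1881 final; 16 hr 37C, 0% CO2; ONE-Glo 30 min RT; luminescence.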

Measured: Potency

Cn1cc(C(=O)[C@@H]2CCc3nc[nH]c3C2)c2ccccc21
not listed: [17] | [18] | [19] | [20]
inactive: all other assays above

CNc1ccc(O)cc1
inactive: [2] | [4] | [16]
active: [1] 12.3 µM | [3] 54.8 µM | [5] 48.9 µM | [17] 12.3 µM | [18] 15.5 µM | [9] 21.6 µM | [10] 61 µM | [14] 48.5 µM | [15] 12.2 µM | [19] 15.3 µM

O=c1c(-c2ccccc2)c1-c1ccccc1
active: [1] 5.35 µM | [3] 9.52 µM | [5] 19 µM | [17] 13.4 µM | [18] 16.9 µM | [15] 13.3 µM | [19] 11.9 µM
not listed: [6] | [11] | [13] | [20]
inactive: all other assays above

C/C=C(\C)C(=O)OCc1ccccc1
not listed: [10] | [11] | [12] | [13] | [17] | [20]
inactive: all other assays above

Cc1cc(C2CCCCC2)n(O)c(=O)c1
active: [9] 11.9 µM | [11] 6.68 µM | [19] 15 µM
not listed: [13] | [15] | [17] | [18] | [20]
inactive: all other assays above

NC(=O)NS(=O)(=O)c1ccc(N)cc1
not listed: [15] | [17] | [20]
inactive: all other assays above

O=C(NOCC1CC1)c1ccc(F)c(F)c1Nc1ccc(I)cc1Cl
active: [3] 0.0849 µM | [20] 8.41 µM
not listed: [10] | [11] | [15] | [17] | [18]
inactive: all other assays above

CSc1ccc(/C=C2/C(C)=C(CC(=O)O)c3cc(F)ccc32)cc1
not listed: [6] | [17] | [20]
inactive: all other assays above

O=C(O)c1ccc(Cl)c(Cl)c1
not listed: [6] | [12] | [15]
inactive: all other assays above

NNc1nc(-c2ccccc2)cs1
not listed: [11] | [12] | [13] | [17] | [18] | [20]
inactive: all other assays above

COc1cc(-c2ccc(N=C=O)c(OC)c2)ccc1N=C=O
not listed: [11] | [12] | [13] | [17] | [20]
inactive: all other assays above

COCCCC/C(=N\OCCN)c1ccc(C(F)(F)F)cc1
active: [3] 26.8 µM
not listed: [11] | [12] | [17] | [20]
inactive: all other assays above

Cc1c(C)c2c(c(C)c1O)CCC(C)(COc1ccc(CC3SC(=O)NC3=O)cc1)O2 (configuration not stated)
active: [17] 43.6 µM
54.5 µM (active) and inactive: [20]
not listed: [11] | [12] | [18]
inactive: all other assays above
